Records with an inconclusive call do not appear. Activity calls are given as the source filed them. Unless noted, calls come from the whole dose curve; as a rule, active = well fitted curve in the direction sought with a large enough effect; inconclusive = small, poorly fitted or top-dose-only effect, or another doubt; inactive = no such curve, though single readings can be large; an effect the other way counts as inactive or inconclusive.
How the values were obtained:
[1] = target: Lysosomal acid glucosylceramidase (Homo sapiens) (UniProt P04062); assay: Glucocerebrosidase-p2 (AID 348; in the data active = potency below about 10 µM; note: potency is the fitted concentration of half-maximal effect); settings: purified GBA, blue fluorogenic substrate, 40 min
Lysosomal acid glucosylceramidase (Homo sapiens), sequence (P04062 whole entry, looked up): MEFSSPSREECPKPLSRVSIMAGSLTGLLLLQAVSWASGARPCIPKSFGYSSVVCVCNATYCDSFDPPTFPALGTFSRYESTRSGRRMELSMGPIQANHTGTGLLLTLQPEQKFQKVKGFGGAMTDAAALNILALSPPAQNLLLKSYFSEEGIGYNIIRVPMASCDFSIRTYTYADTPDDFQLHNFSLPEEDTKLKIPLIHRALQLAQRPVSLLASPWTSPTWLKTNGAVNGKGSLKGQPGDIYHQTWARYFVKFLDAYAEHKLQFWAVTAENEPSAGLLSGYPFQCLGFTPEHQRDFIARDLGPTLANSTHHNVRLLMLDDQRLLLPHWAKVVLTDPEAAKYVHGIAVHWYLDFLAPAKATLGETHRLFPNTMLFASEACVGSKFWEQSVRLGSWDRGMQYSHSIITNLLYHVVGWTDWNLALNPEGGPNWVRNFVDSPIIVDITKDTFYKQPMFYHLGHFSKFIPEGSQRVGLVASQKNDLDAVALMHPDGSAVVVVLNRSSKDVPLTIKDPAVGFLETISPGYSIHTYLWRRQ
Outline: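 Compounds titrated from 0.6 nM upwards against 0.2 nM enzyme in pH 5.9 citric acid/KH2PO4, taurocholate, tween-20; blue fluorogenic substrate 80 uM, 40 min room temperature, stopped and read Ex 365/Em 440 for AC50.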

[2] = AP1 Signaling Pathway (AID 357; active = well fitted curve in either direction with a large enough effect, not every such curve was filed as active;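 note: ME-180 reporter cells stimulated with EGF at its EC50 level; % is set by controls: 0 for no effect and ±100 for the full control effect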); settings: ME-180 AP-1-bla reporter, EGF-induced, beta-lactamase ratio, 5 h; at 7.69 µM (top of the series) unless noted
Outline: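 Cells are seeded overnight, exposed to compound titrations and an EC50 level of EGF for 5 hours at 37 °C, then loaded with CCF4 dye for 2.5 hours. Beta-lactamase activity under the AP-1 element is read as a blue/green ratio.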

[3] = Stat Signaling Pathway (AID 446; active = well fitted curve in either direction with a large enough effect, not every such curve was filed as active;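 note: ME-180 cervical cancer cells given 40 pM IL-6 alongside compound; SIE-controlled beta-lactamase reporter measured as 460/530 nm FRET emission ratio; % is set by controls: 0 for no effect and ±100 for the full control effect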); settings: ME-180 SIE beta-lactamase reporter, IL-6 stimulated, 5 h; at 7.69 µM (top of the series) unless noted
Outline: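 Reporter line: ME-180 cervical carcinoma, SIE-beta-lactamase. Treatment: compound with 40 pM IL-6, 5 hrs, 37 C, in low-serum OPTI-MEM with 10 mM HEPES pH 7.3. Detection: 460/530 nm fluorescence.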

[4] = target: Glucocorticoid receptor (Homo sapiens) (UniProt P04150); assay: GR-GFP Redistribution (AID 450;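 active = compounds whose dose series gives a full or clear partial fitted curve of increased nuclear translocation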; note: potency is the fitted concentration of half-maximal effect); settings: U2OS GR-GFP nuclear translocation, laser cytometry, 2 h
Glucocorticoid receptor (Homo sapiens), sequence (P04150 whole entry, looked up, the tested form may be a part): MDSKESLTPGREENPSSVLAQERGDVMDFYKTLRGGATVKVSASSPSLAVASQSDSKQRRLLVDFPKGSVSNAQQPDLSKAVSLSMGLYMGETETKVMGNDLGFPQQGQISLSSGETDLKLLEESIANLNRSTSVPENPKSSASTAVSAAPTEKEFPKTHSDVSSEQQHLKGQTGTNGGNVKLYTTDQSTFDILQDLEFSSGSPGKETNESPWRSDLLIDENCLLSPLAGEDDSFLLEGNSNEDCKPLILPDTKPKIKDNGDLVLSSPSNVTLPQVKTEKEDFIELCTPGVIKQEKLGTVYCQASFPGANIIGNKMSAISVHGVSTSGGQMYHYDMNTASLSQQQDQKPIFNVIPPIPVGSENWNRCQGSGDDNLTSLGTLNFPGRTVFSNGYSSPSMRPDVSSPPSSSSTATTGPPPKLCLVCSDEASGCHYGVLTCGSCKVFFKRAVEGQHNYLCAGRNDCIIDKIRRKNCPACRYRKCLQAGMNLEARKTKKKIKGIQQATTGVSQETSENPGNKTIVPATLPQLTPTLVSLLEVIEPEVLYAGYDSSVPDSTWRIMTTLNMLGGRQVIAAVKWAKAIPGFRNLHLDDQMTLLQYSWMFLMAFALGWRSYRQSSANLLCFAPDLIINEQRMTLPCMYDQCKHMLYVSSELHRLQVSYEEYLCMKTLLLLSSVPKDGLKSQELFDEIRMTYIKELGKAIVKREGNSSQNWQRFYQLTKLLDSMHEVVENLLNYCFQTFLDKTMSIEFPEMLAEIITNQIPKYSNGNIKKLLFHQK

[5] = target: Glucocorticoid receptor (Homo sapiens) (UniProt P04150); assay: GR-EFC Redistribution (AID 451; calls by dose curve; note: potency is the fitted concentration of half-maximal effect); settings: CHO-K1 GR-EFC translocation, beta-gal luminescence, 2 h
Outline: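 Translocation of GR-ED fusion to nuclear EA restores b-gal, read by luminescence after 1 h room-temperature detection. Engineered CHO-K1 biosensor cells, 1,000/well, exposed 2 h at 37 C to titrations up to 46 uM final.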

[6] = target: Mitogen-activated protein kinase 10 (Mus musculus) (UniProt Q61831); assay: JNK3 AlphaScreen Assay (AID 530; active = well fitted curve in either direction with a large enough effect, not every such curve was filed as active;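 note: kinase came from lysate of stimulated human HepG2 cells; signal reports phosphorylation of biotinylated GST-cJun 1-79 at Ser73 with 10 µM ATP; % is set by controls: 0 for no effect and ±100 for the full control effect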); settings: JNK3 lysate, c-Jun phosphorylation; series mostly up to 57.1 µM
Outline: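 Room-temperature AlphaScreen kinase assay; pre-activated HepG2 lysate as JNK3 source, biotin-GST-cJun(1-79) substrate, 10 uM ATP, compound 15 min preincubation.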

[7] = qHTS Assay for Lipid Storage Modulators (AID 1519; calls by dose curve); settings: Drosophila S3 cells, BODIPY lipid droplet/cell ratio, laser cytometry, cells loaded with oleic acid; for activity change, negative = inhibition: at 57.5 µM (top of the series)
Outline: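 Cells seeded at 5,000 per well were treated with compounds over a concentration series and loaded with oleic acid (400 uM, as added). Lipid droplet fluorescence (488 nm excitation, 500-530 nm channel) was read by laser-scanning cytometry and normalized to 20 uM Triacsin C.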

[8] = target: Dual specificity protein kinase CLK4 (Homo sapiens) (UniProt Q9HAZ1); assay: qHTS Assay for Inhibitors of CDC-like Kinase 4 (ADP-FP Assay) (AID 1795); settings: Transcreener ADP fluorescence polarization; series mostly up to 50 µM; note: nearly all actives have a fitted effect of over 60% in size; note: potency is the fitted concentration of half-maximal effect
Dual specificity protein kinase CLK4 (Homo sapiens), sequence (Q9HAZ1 whole entry, looked up): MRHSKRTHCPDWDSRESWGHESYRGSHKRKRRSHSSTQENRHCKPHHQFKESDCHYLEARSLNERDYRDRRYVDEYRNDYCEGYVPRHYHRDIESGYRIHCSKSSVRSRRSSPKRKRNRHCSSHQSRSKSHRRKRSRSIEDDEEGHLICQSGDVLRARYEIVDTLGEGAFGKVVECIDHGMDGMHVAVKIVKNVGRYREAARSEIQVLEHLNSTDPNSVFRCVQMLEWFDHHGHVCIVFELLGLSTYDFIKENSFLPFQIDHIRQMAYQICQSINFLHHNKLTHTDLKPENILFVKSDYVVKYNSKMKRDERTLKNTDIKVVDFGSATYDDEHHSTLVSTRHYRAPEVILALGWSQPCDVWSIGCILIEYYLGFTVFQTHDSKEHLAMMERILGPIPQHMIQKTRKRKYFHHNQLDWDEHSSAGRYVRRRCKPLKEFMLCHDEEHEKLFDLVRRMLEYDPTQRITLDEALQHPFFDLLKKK
Outline: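 Clk4 6.25 nM; RS peptide 100 uM; ATP 1 uM; 25 mM Tris pH 7.5, 10 mM MgCl2; 1 h reaction. ADP detected via antibody/orange tracer FP displacement; TG003 positive control.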

[9] = target: Ubiquitin carboxyl-terminal hydrolase 1 (Homo sapiens) (UniProt O94782); assay: Inhibitors of USP1/UAF1: Pilot qHTS (AID 504865); settings: purified USP1/UAF1, Ub-rhodamine cleavage fluorescence; series mostly up to 54.9 µM;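 note: rhodamine fluorescence freed from ubiquitin-rhodamine substrate followed over time; top concentration of the series differs between compounds; % is set by controls: 0 for no effect and ±100 for the full control effect; nearly all actives have a fitted effect of over 35% in size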
Ubiquitin carboxyl-terminal hydrolase 1 (Homo sapiens), sequence (O94782 whole entry, looked up): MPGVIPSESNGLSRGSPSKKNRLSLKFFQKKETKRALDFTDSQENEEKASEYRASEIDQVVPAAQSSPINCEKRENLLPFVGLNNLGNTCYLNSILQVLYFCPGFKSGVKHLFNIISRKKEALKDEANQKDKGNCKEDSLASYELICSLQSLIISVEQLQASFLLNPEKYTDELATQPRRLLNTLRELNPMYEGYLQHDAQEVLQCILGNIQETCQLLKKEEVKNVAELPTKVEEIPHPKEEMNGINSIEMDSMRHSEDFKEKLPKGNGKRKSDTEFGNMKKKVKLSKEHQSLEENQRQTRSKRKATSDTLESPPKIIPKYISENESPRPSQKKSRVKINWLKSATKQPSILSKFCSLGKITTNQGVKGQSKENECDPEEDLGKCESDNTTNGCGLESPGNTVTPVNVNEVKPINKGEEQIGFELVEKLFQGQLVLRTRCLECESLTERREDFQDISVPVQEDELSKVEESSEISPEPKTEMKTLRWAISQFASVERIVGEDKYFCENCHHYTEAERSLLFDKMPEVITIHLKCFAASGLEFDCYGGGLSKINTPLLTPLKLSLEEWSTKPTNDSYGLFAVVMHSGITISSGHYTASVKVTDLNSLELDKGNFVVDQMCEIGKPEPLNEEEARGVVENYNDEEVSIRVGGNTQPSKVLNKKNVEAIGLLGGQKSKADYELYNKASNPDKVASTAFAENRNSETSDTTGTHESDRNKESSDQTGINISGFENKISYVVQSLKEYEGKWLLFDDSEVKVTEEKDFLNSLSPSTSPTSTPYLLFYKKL
Outline: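 In 50mM HEPES pH 7.8 containing 0.5mM EDTA, 1mM TCEP, 0.1 mg/ml BSA and 0.01% Tween-20, 1nM USP1/UAF1 is exposed to compound for 15 min, then Ub-Rho (150nM final) is added and fluorescence is read over time.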

[10] = Primary qHTS for small molecule stabilizers of the endoplasmic reticulum resident proteome: Secreted ER Calcium Modulated Protein (SERCaMP) assay (AID 1508630); settings: SH-SY5Y GLuc-SERCaMP (Gaussia luciferase released on ER calcium loss) secretion, thapsigargin, luminescence; series mostly up to 38.4 µM; note: % is set by controls: 0 for no effect and ±100 for the full control effect
Outline: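 GLuc-SERCaMP-expressing SH-SY5Y cells, pretreated 16 h with compound, are challenged with thapsigargin to empty ER calcium stores; after 4 h, coelenterazine is added directly to the medium and luminescence is imaged.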

[11] = target: Cytochrome P450 1A2 (Homo sapiens) (UniProt P05177); assay: p450-cyp1a2 (AID 410; calls by dose curve; note: potency is the fitted concentration of half-maximal effect); settings: recombinant CYP1A2, luciferin-ME demethylation, luminescence; series mostly up to 57 µM
Cytochrome P450 1A2 (Homo sapiens), sequence (P05177 whole entry, looked up): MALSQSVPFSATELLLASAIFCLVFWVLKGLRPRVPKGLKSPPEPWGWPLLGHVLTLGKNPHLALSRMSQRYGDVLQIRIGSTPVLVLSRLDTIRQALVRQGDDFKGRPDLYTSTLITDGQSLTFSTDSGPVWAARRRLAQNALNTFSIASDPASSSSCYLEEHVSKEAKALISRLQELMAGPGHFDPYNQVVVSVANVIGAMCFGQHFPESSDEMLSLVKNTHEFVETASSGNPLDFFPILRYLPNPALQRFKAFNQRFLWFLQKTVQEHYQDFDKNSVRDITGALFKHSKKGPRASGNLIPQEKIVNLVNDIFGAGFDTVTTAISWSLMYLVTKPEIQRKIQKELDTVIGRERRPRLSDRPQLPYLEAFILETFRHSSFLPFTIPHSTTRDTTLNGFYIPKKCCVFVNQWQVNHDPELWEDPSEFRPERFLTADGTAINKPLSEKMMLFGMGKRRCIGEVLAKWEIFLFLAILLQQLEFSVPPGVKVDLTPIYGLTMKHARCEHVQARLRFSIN
Outline: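 Inhibition was calculated relative to 57 uM furafylline (full inhibition). The reaction used human CYP1A2 at 20nM with Luciferin-ME at its Km, 100uM, driven by an NADPH-regenerating system for 60 min at room temperature.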

[12] = target: 3',5'-cyclic-AMP phosphodiesterase 4B (Homo sapiens) (UniProt Q07343); assay: qHTS Assay for Inhibitors of PDE-IV (AID 607; active = well fitted activation curve with a large enough effect in the main read-out, with a control signal flat, not every such curve was filed as active; note: % of control where 0% means no effect); settings: HEK293 ACTOne CNG channel cells, membrane potential fluorescence; series mostly up to 22.9 µM
3',5'-cyclic-AMP phosphodiesterase 4B (Homo sapiens), sequence (Q07343 whole entry, looked up): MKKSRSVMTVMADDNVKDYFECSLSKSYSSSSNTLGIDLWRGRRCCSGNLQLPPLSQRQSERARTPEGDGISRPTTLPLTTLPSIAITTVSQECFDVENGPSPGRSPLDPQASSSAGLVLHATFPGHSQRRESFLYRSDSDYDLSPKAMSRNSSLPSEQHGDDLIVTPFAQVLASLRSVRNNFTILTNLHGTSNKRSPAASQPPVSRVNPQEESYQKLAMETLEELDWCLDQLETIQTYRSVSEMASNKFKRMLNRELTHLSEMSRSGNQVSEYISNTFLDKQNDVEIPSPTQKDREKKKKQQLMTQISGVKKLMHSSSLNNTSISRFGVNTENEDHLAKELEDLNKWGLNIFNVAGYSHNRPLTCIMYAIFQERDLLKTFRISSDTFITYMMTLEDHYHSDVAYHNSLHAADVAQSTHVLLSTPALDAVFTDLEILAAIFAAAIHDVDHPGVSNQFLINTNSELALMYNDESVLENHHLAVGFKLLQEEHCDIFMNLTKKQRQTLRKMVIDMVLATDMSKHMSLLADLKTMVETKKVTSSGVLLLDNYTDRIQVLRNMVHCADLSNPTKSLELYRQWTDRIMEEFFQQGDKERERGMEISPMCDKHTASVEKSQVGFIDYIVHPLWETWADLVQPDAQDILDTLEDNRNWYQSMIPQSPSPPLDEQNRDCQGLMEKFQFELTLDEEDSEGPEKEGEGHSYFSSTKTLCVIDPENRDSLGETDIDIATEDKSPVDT
Outline: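 Cell-based read-out of cAMP via a modified cyclic nucleotide-gated channel and membrane potential dye (535/590 nm) in HEK293 cells expressing PDE4 endogenously. Compounds tested up to 22.9 uM final; 100 uM RO 20-1724 reference.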

[13] = qHTS Assay for Identification of Small Molecule Agonists for Hypoxia Response Element Signaling Pathway (AID 914; active = well fitted activation curve with a large enough effect in the signal ratio, with a control signal flat, not every such curve was filed as active; the % refers to the signal ratio; note: potency is the fitted concentration of half-maximal effect); settings: ME-180 (cervical carcinoma) HRE-bla reporter, beta-lactamase ratio, CoCl2, 17 h; activation: stronger effect = higher value
Outline: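 Compounds in a titration series were added to ME-180 reporter cells alongside an EC50 level of CoCl2. After 17 hours, beta-lactamase activity was read as the 460nm/530nm emission ratio of CCF4, giving AC50 values.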

[14] = NFAT Signaling Pathway (AID 444; active = well fitted curve in either direction with a large enough effect, not every such curve was filed as active); settings: Jurkat NFAT-bla M1, carbachol, beta-lactamase ratio, 5 h; at 7.69 µM (top of the series) unless noted
Outline: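 Read-out: CCF4 FRET ratio (460 nm/530 nm) after 1 h RT dye loading, used for %activity and AC50 from titration series. Cells: Jurkat NFAT-β-lactamase/M1 line, treated with compound plus 1 uM carbachol for 5 h, 37 °C.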

[15] = target: Cytochrome P450 3A4 (Homo sapiens) (UniProt P08684); assay: qHTS Assay for Activators of Cytochrome P450 3A4 (AID 885); settings: recombinant CYP3A4, Luciferin-PPXE luminescence, 60 min; series mostly up to 57.1 µM; note: nearly all actives have a fitted effect of over 65% in size
Cytochrome P450 3A4 (Homo sapiens), sequence (P08684 whole entry, looked up): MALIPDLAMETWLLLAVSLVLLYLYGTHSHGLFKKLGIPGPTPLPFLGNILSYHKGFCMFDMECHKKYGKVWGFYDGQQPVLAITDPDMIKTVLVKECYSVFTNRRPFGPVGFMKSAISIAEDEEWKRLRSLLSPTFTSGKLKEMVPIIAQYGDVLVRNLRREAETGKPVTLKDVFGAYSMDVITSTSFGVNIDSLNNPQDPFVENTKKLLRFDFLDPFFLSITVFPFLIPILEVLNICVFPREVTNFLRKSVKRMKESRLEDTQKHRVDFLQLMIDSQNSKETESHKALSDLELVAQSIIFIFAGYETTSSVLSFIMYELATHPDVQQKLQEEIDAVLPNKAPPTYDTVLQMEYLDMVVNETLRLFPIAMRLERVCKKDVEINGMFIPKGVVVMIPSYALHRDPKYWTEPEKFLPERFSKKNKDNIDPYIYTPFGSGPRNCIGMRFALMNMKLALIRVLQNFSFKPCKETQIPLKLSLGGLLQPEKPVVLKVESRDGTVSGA
Outline: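 Signal was normalized against complete inhibition by 57 uM ketoconazole. The reaction used 20nM CYP3A4 with 25uM Luciferin-PPXE, 10-min compound preincubation and a 60-min NADPH-supported step at RT.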

[16] = measured here: cell count channel max response
[17] = measured here: lipid channel max response

| SMILES | Potency [1] | activity change, negative = inhibition [2] | activity, negative = inhibition [3] | Potency [4] | Potency [5] | outcome [6] | activity change, negative = inhibition [7] | max response [7, 16] [%] | max response [7, 17] [%] | Potency [8] | Potency [9] | Potency [10] | Potency [11] | Potency [12] | Potency [13] | activity change, negative = inhibition [14] | Potency [15] |
| --- | --- | --- | --- | --- | --- | --- | --- | --- | --- | --- | --- | --- | --- | --- | --- | --- | --- |
| COc1cccc(Nc2ncc3nc(-c4ccccc4)c(=O)n(Cc4cccs4)c3n2)c1 | > 11.4 µM (inactive) | -7.2% (inactive) | 21.9% (inactive) | > 9.22 µM (inactive) | > 46 µM (inactive) | inactive | 5.46% (inactive) | 20.3 | 24.9 | inactive | inactive | inactive | – | – | – | – | – |
| CN1CCN(c2ncc3nc(-c4cccs4)c(=O)n(CCC#N)c3n2)CC1 | > 11.4 µM (inactive) | – | – | > 9.22 µM (inactive) | > 46 µM (inactive) | inactive | 0.733% (inactive) | 11.3 | 9.27 | inactive | inactive | inactive | 15.8 µM (active) | inactive | 3.16 µM (active) | – | – |
| CNc1ncnc2ccc(-c3ccccc3C)cc12 | > 11.4 µM (inactive) | -4.22% (inactive) | -3.66% (inactive) | > 46 µM (inactive) | > 46 µM (inactive) | inactive | -7.2% (inactive) | -12.3 | -15.2 | 8.91 µM (active) | inactive | inactive | – | – | – | 3.06% (inactive) | – |
| COc1cccc(Nc2ncc3nc(-c4cn(C)c5ccccc45)c(=O)n(CCC#N)c3n2)c1 | > 11.4 µM (inactive) | -25.6% (inactive) | -9.25% (inactive) | > 9.22 µM (inactive) | > 46 µM (inactive) | inactive | 2.44% (inactive) | 27 | 27.4 | inactive | inactive | inactive | 20 µM (active) | inactive | – | – | inactive |
| Cn1c(=O)c(-c2cccs2)nc2cncnc21 | > 11.4 µM (inactive) | 16% (inactive) | -17.1% (inactive) | > 9.22 µM (inactive) | > 46 µM (inactive) | inactive | 2.77% (inactive) | 18.7 | 19.2 | inactive | inactive | inactive | 1.26 µM (active) | inactive | – | – | inactive |
| COc1ccc(-n2c(=O)cnc3cnc(N4CCN(C)CC4)nc32)cc1 | > 11.4 µM (inactive) | -6.82% (inactive) | 2.91% (inactive) | > 9.22 µM (inactive) | > 46 µM (inactive) | inactive | 2.82% (inactive) | 18.4 | 19.5 | inactive | inactive | inactive | – | inactive | – | -9.46% (inactive) | – |
| COc1cccc(Cn2c(=O)cnc3cnc(Oc4ccccc4)nc32)c1 | > 11.4 µM (inactive) | -13.9% (inactive) | -14.7% (inactive) | > 9.22 µM (inactive) | > 46 µM (inactive) | inactive | -0.165% (inactive) | 3.98 | 3.52 | inactive | inactive | inactive | – | – | – | -0.253% (inactive) | – |

From PubChem BioAssay (NCATS)
